DAX1 inh-1: NR0B1 (DAX1) inhibition; P51843; HEK293 Gal4-DAX1 luciferase reporter, luminescence; inhibition, % at 6.75 µM; actives 0.99% (n = 340,000);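 active = inhibition above the mean over all tested compounds plus 3 SD, cut at about 4.2% in these data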;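 note: inhibition shows as a rise in luminescence from relieved DAX1 repression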
DAX1 inh-2: DAX1 (NR0B1) inhibition, primary screen; inhibition, % at 6.8 µM; actives 1.1% (n = 370,000); HEK293T StAR-luciferase reporter, SF-1/DAX-1 repression relief;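 active = inhibition above the mean over all tested compounds plus 3 SD, cut at about 3.6% in these data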;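 note: higher inhibition means more luminescence from relief of DAX-1 repression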
hgDAF-12 ag: activates the H. glycines DAF-12 receptor ligand-binding domain | actives 1.8% (n = 370,000) | HEK293 GAL4-hgDAF12 UAS-luciferase reporter, agonist luminescence; normalized to butyrate control | activation, % at 6.8 µM;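 active = activation above a cutoff set at the mean of all screened compounds plus 3 SD, cut at about 10% in these data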
hcDAF12 agonist: activates DAF-12 receptor from parasite H. contortus; HEK293 hcDAF-12 lit1-tk-luc reporter, luminescence; 0% DMSO, 100% Δ7-dafachronic acid; activation, % at 6.8 µM; actives 1.4% (n = 370,000); AID 652067;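 active = activation above the mean of all tested compounds plus 3 SD, cut at about 5.5% in these data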
ssDAF12 agonist: activators of S. stercoralis DAF-12 nuclear receptor. actives 1% (n = 370,000). HEK293 ssDAF-12/GRIP1 lit1-tk-luc reporter, luminescence; % of 3 µM dafachronic acid response. activation, % at 6.8 µM;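 active = activation above the mean over all tested compounds plus 3 SD, cut at about 0.9% in these data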
AHR activator: activates the human aryl hydrocarbon receptor; P35869; activation, % at 5 µM; AHR-responsive luciferase reporter cells, luminescence; actives 2.5% (n = 320,000); in the data active = activation above about 47%
Target sequence (P35869 whole entry, looked up): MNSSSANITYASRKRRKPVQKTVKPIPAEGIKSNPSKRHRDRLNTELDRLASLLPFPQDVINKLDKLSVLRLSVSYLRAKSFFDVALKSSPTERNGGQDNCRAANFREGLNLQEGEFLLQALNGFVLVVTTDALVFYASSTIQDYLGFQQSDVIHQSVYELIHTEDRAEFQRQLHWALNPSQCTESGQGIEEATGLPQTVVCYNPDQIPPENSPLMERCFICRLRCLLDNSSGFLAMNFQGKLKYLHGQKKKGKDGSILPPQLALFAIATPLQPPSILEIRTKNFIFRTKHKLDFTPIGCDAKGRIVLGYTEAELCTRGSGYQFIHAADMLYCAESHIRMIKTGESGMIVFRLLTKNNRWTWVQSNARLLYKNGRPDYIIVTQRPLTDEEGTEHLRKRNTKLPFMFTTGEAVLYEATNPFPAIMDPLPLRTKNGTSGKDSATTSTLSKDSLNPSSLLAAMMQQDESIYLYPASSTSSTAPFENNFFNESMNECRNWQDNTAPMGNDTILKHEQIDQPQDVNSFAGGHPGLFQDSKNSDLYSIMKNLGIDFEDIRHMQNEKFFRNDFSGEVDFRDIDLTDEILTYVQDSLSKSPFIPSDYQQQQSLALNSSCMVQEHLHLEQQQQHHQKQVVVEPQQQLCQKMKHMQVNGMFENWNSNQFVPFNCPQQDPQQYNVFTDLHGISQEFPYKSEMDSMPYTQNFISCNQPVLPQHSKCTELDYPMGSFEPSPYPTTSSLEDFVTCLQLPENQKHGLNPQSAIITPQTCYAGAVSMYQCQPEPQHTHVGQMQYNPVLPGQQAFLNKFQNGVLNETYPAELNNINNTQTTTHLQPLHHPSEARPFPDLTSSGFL
Large screens that a line does not name were inactive. Shown are actives, neighbours in structure and some others; about 5.7% of the full set was active somewhere.

C=CCc1cccc(/C=N/NC(=O)c2ccccc2OC)c1O	AHR activator 77
CCn1c(-c2cc(-c3ccccc3)sc2N)n[nH]c1=S	AHR activator 73 (no result: DAX1 inh-1)
CCCCOc1ccc(C(=O)Nc2cccc(C)n2)cc1	none
O=c1c2c(nc3nc(NCc4ccccc4Cl)[nH]n13)CCC2	none (no result: DAX1 inh-1)
COc1ccc(NC(=O)C2CCCN2S(=O)(=O)c2cccc3cccnc23)c(OC)c1 (stereo unspecified)	none
CC1(C)C/C(=N\O)C(C(O)c2cccc([N+](=O)[O-])c2)C(C)(C)N1 (stereo unspecified)	DAX1 inh-1 6.2
CCCOc1ccc(-c2cc(C(=O)NCC3CCCO3)c3ccccc3n2)cc1 (stereo unspecified)	AHR activator 51
Clc1ccc(-c2csc(N/N=C/c3ccc4c(c3)OCO4)n2)cc1	AHR activator 63
COC(=O)c1c(NC(=O)c2nc3ccccc3s2)sc2c1CCN(C(C)=O)C2	none (no result: DAX1 inh-2, hgDAF-12 ag, hcDAF12 agonist, ssDAF12 agonist)
CCCNC(=O)Cn1sc2nc(C)cc(C)c2c1=O	none
Cc1ccc2nc(NNC(=O)c3ccc4c(c3)OCCO4)sc2c1	AHR activator 48
COC(=O)c1cc(=O)n2c(sc3ccccc32)c1C#N	none
O=c1c2ccccc2c(=O)n(-c2ccccc2)n1-c1ccccc1	none (no result: AHR activator)
CC(=O)c1c(C)[nH]c(C(=O)Nc2ccc(Cl)cc2)c1C	none
N/C(=N\OC(=O)c1ccc(Cl)c(Cl)c1)c1ccccn1	DAX1 inh-2 4.2, hgDAF-12 ag 11, AHR activator 72
Cc1cccc(NC(=O)c2ccc3nccnc3c2)n1	AHR activator 48.4
CCC(=O)N(C)CCc1cc2c(c(OC)c1/C=N/NC(=O)c1ccncc1)OCO2	DAX1 inh-1 4.2
O=C(c1ccc2c(c1)OCO2)N1CCN(CCN2C(=O)c3cccc4cccc(c34)C2=O)CC1	none (no result: AHR activator)
O=c1[nH]nnc2c1cnn2-c1ccccc1	none (no result: AHR activator)
Nc1ccccc1S(=O)(=O)NC1=NCCCCC1	DAX1 inh-1 4.4
CCC(C)(C)C(=O)N1CCc2cc(S(=O)(=O)N(C)Cc3ccco3)ccc21	none (no result: DAX1 inh-1, AHR activator)
C/C(=N\Nc1nc(-c2ccccc2)cs1)c1cccs1	none
CC(C)C[C@H]1COc2cc(Br)ccc2S(=O)(=O)N1Cc1cn(Cc2ccc(Br)cc2)nn1	none (no result: DAX1 inh-1, AHR activator)
Oc1ccc(Br)cc1-c1n[nH]c(=S)n1Cc1ccccc1	none
CC(=O)c1c(N)[nH]c(-c2ccccc2)nc1=S	AHR activator 62 (no result: DAX1 inh-2, hgDAF-12 ag, hcDAF12 agonist, ssDAF12 agonist)
CCc1cccc2c1NC(=O)C21OCCO1	ssDAF12 agonist 1.2
CCCCC(=O)Nc1nc(C)c(-c2csc(Nc3ccccc3OC)n2)s1	AHR activator 77
CN(C)c1ccc(-c2nc3cnccn3c2Nc2ccc3c(c2)OCCO3)cc1	none
Cc1ccccc1NC(=S)N/N=C1\CC(C)(C)Oc2ccc(O)cc21	none
COc1ccc(NC(=O)CN(C)C(=O)Cn2c(=O)oc3ccccc32)cc1	none
Cc1ccccc1C(=O)Nc1ccnn1C1CCN(Cc2ccccn2)CC1	none
CC(=O)NC(=S)Nc1sc2c(c1C#N)CCCCC2	hgDAF-12 ag 12 (no result: AHR activator)
Cc1sc(NC(=O)Cn2[nH]c(=O)c3ccccc3c2=O)nc1-c1ccccc1	none
CC(C)N(C(=O)CSc1nnc(C2CC2)n1C1CC1)c1ccccc1	none (no result: AHR activator)
N#C/C(=C/c1ccc(Br)s1)C(=O)NCCc1c[nH]c2ccccc12	hcDAF12 agonist 6.0
COc1ccc(C(=O)COC(=O)c2ccccc2O)c(OC)c1	DAX1 inh-2 3.9, hgDAF-12 ag 12
Cc1[nH]ccc2cc3nc4ccccc4c3cc12	hcDAF12 agonist 5.7 (no result: AHR activator)
Fc1cccc(/C=N/Nc2nccnc2Cl)c1	hgDAF-12 ag 12.7
Cc1ccc(Cn2c(=O)n(Cc3ccc(C(=O)NCC4COC4)cc3)c(=O)c3ccccc32)cc1	none (no result: DAX1 inh-1, AHR activator)
CCN(CC)C(=O)Oc1ccc2cc(Br)ccc2c1	hcDAF12 agonist 6.3
Cc1csc(C(C#N)C(=O)c2cc3ccccc3o2)n1 (stereo unspecified)	DAX1 inh-2 3.9
CCC(C)Sc1nc2c(cnn2-c2ccccc2)c(=O)[nH]1 (stereo unspecified)	AHR activator 66
CC1(C)OCC(CNC(=O)c2[nH]c(C(F)(F)F)nc2-c2ccccc2)O1 (stereo unspecified)	none (no result: DAX1 inh-1, AHR activator)
O=[N+]([O-])c1ccccc1Nc1nc(-c2cccnc2)cs1	hcDAF12 agonist 5.6, AHR activator 52
O=C(OCC(=O)N1CCNC1=O)c1ccccc1Cl	none (no result: AHR activator)
O=C(Nc1ccc2c(c1)OCCO2)c1c(Cl)cccc1Cl	none (no result: AHR activator)
COc1cccc(NC(=O)N(C)C[C@H]2OCc3cn(nn3)CCCC(=O)N([C@H](C)CO)C[C@@H]2C)c1	none (no result: DAX1 inh-1, AHR activator)
CCC(C)c1ccccc1NC(=O)c1cc2cccc([N+](=O)[O-])c2[nH]1 (stereo unspecified)	AHR activator 55 (no result: DAX1 inh-1)
Cc1cc(C)c2nc(/N=C(\N)NC(=O)Nc3ccccc3)nc(C)c2c1	AHR activator 70
O=C(Nc1ccccn1)c1ccc(S(=O)(=O)N2CCCCC2)cc1	DAX1 inh-2 3.8
Cc1occc1C(=O)N/N=C/C=C/c1ccc(N(C)C)cc1	DAX1 inh-2 3.8, hgDAF-12 ag 12
Cc1nc2nc(SCC(=O)c3cccc([N+](=O)[O-])c3)[nH]c2cc1Br	AHR activator 57
CC(CNC(=O)Cn1cnc2c(NCc3ccccc3)ncnc21)c1ccccc1 (stereo unspecified)	none (no result: AHR activator)
C=CCc1c(C)nc(-c2ccccc2)nc1N/N=C(\C)c1ccccc1	none
CCN(C[C@H]1N[C@@](Cc2ccccc2)(C(=O)OC)[C@H]2C(=O)N(C)C(=O)[C@@H]12)C(=O)Nc1ccc(C(F)(F)F)cc1	none
Cc1ccc(OCC(=O)N/N=C\c2cn(Cc3ccccc3)c3ccccc23)cc1C	ssDAF12 agonist 1.0
CCOc1cc(C(=O)Nc2cc(C)ccn2)cc(OCC)c1OCC	none
O=c1onc(-c2ccccc2Cl)n1-c1ccccc1Cl	none
Cc1cc(=O)nc2c3ccccc3n(CC(=O)Nc3ccccc3Br)n12	none
CSc1ncccc1C(=O)OCC(=O)N(CC(C)C)c1c(N)n(Cc2ccccc2)c(=O)[nH]c1=O	none
CCN(CC(=O)Nc1ccc(NC(C)=O)cc1)C(=O)/C=C/c1c(C)nn(-c2ccc(F)cc2)c1C	none
CCc1cc2ccccc2nc1Cl	DAX1 inh-1 6.1
CCN(CC)c1ccc(NC(=S)NC(=O)c2cccs2)cc1	hgDAF-12 ag 11
CC(=O)c1c(C)[nH]c(C(=O)Nc2ccc(Cl)cc2F)c1C	hgDAF-12 ag 11.3
Cc1ccnc(NC(=O)c2ccc(Cl)s2)c1	none (no result: DAX1 inh-2, hgDAF-12 ag, hcDAF12 agonist, ssDAF12 agonist)
